What all share (assay): log2 fold change, soluble protein after heating vs DMSO (PISA); higher = thermal stabilisation; K562 lysate, 10 uM; active = over 0.2 and 3.5 SD of the protein, either way, in both replicates (recomputed)
Compound in experiment [1]: NCC(=O)Nc1ccc(-n2nc(C(F)(F)F)cc2-c2ccc3c(ccc4ccccc43)c2)cc1
A digest of the protocol:
(§1)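 Pellets of K562 cells were dounce-homogenised in PBS pH 7.4 with 1 mM MgCl2, and the crude extract was held at 1 mg/mL protein for a 30 min treatment with 10 μM compound. Aliquots were heated for 3 min over 48°C-58°C and pooled before NP-40 was added to 0.5% at 4°C. The supernatant from 21,000xg for 90 min was quantified by TMTpro 16plex LC-MS/MS with channel sums equalised. Values are reported from duplicates as log-two fold change in thermal stability relative to solvent controls.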

Compound in a further experiment: O=C(CCCCCCC(=O)Nc1ccccc1)NO [vorinostat]
An outline of the steps:
as §1

Compound in another experiment: O=C(O)c1ccc2c(c1)nc(Nc1cccc(Cl)c1)c1ccncc12 [silmitasertib]
An outline of the steps: as §1

Compound in experiment [2]: O=C1NC(=O)C(c2cnc3ccccn23)=C1c1cn2c3c(cc(F)cc13)CN(C(=O)N1CCCCC1)CC2
A digest of the protocol: as §1

Compound in a further experiment: c1cn2cc(-c3ccc4cn[nH]c4c3)nc(Nc3ccc(N4CCOCC4)cc3)c2n1 [entospletinib]
A digest of the protocol:
as §1

Targets with a hit are over-represented here; the source holds about 8,800 in all. About 0.5% of all pairs of compound and target were hits. A number with no mark means an inactive call.

Chain of UniProt Q5JTZ9 (Q5JTZ9 whole entry, looked up): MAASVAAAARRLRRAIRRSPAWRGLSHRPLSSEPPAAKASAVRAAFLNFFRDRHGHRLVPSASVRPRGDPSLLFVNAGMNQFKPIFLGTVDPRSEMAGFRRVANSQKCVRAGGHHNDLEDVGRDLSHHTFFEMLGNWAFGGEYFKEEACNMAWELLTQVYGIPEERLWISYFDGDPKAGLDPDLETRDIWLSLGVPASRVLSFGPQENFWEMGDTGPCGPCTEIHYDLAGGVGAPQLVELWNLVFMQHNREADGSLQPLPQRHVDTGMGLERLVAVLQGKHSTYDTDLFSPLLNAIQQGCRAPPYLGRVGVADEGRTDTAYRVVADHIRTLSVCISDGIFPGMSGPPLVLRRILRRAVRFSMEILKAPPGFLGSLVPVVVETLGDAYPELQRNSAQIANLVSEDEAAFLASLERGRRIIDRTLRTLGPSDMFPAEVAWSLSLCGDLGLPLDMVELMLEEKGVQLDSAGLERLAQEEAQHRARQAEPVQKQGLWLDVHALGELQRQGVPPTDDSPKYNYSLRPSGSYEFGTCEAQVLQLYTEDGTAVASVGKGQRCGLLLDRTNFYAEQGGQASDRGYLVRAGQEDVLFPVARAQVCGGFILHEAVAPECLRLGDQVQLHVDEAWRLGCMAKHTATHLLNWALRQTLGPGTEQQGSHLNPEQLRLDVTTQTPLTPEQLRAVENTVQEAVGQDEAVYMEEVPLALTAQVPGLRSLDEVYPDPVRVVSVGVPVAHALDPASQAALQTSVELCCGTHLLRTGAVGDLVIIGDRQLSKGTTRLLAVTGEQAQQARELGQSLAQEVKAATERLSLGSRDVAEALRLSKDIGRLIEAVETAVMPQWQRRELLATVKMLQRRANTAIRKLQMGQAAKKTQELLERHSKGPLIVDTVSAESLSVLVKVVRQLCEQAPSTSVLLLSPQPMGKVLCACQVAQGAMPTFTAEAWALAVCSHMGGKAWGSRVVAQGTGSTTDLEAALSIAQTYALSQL
Chain of UniProt P09110 (P09110 whole entry, looked up): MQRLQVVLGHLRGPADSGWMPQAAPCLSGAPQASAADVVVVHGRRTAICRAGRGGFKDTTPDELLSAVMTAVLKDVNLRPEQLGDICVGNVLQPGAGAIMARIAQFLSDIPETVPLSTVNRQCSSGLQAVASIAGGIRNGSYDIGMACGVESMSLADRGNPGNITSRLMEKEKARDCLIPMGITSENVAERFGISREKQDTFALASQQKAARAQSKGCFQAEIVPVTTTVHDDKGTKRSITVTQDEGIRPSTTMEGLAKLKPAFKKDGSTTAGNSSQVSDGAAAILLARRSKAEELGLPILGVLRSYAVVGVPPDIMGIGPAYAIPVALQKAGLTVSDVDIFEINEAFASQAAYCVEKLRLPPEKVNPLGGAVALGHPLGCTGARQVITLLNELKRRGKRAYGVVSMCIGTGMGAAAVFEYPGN
Chain of UniProt Q8N2K0 (Q8N2K0 whole entry, looked up): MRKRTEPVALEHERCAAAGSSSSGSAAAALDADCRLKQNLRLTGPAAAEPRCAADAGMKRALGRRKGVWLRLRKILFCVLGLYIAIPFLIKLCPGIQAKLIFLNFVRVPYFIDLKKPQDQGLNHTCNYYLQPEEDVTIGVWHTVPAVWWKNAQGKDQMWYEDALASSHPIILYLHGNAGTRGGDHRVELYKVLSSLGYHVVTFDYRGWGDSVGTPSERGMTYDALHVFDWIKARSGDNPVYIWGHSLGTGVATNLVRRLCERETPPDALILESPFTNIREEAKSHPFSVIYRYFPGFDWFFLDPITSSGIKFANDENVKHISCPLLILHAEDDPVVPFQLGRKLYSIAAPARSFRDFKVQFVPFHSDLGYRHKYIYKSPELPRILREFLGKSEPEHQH
Chain of UniProt P04083 (P04083 whole entry, looked up): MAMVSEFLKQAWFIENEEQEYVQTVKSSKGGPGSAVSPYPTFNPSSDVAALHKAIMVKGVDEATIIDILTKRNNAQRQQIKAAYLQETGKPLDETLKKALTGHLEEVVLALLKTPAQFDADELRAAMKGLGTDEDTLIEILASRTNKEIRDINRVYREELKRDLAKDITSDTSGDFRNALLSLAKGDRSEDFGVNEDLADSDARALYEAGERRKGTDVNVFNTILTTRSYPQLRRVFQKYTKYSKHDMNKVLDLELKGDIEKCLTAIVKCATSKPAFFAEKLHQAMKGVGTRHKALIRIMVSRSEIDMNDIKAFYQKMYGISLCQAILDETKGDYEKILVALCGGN
Chain of UniProt P39687 (P39687 whole entry, looked up): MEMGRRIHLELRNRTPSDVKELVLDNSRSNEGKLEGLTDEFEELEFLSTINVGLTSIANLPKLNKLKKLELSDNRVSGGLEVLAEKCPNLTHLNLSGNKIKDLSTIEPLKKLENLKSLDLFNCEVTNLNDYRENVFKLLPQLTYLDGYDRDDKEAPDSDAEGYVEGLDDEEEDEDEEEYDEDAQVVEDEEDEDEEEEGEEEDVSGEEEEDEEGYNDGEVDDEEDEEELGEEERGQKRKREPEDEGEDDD
Chain of UniProt Q6AI12 (Q6AI12 whole entry, looked up): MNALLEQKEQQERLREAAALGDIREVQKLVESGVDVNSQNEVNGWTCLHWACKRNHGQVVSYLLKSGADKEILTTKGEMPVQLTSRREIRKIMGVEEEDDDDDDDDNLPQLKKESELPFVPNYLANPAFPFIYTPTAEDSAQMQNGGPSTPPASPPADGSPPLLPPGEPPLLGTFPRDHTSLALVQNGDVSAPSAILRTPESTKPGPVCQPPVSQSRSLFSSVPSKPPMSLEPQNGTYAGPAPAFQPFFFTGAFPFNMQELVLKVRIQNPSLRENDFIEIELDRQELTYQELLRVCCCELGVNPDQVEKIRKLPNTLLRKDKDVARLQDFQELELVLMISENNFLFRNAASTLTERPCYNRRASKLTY
Chain of UniProt P05091 (P05091 whole entry, looked up): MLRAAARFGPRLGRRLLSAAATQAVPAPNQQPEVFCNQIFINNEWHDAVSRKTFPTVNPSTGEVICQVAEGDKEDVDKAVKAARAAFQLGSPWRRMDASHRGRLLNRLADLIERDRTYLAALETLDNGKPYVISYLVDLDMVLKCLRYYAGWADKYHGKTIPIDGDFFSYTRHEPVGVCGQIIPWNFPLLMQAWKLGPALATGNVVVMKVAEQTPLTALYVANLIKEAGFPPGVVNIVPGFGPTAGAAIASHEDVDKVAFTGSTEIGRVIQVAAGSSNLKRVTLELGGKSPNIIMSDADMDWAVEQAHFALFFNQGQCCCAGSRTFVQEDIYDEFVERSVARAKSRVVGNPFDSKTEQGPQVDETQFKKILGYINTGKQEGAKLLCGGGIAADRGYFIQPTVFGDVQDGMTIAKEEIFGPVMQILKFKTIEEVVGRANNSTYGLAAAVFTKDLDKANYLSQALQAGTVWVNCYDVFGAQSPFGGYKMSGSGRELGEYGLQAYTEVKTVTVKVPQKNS
Chain of UniProt Q9UPW5 (Q9UPW5 whole entry, looked up): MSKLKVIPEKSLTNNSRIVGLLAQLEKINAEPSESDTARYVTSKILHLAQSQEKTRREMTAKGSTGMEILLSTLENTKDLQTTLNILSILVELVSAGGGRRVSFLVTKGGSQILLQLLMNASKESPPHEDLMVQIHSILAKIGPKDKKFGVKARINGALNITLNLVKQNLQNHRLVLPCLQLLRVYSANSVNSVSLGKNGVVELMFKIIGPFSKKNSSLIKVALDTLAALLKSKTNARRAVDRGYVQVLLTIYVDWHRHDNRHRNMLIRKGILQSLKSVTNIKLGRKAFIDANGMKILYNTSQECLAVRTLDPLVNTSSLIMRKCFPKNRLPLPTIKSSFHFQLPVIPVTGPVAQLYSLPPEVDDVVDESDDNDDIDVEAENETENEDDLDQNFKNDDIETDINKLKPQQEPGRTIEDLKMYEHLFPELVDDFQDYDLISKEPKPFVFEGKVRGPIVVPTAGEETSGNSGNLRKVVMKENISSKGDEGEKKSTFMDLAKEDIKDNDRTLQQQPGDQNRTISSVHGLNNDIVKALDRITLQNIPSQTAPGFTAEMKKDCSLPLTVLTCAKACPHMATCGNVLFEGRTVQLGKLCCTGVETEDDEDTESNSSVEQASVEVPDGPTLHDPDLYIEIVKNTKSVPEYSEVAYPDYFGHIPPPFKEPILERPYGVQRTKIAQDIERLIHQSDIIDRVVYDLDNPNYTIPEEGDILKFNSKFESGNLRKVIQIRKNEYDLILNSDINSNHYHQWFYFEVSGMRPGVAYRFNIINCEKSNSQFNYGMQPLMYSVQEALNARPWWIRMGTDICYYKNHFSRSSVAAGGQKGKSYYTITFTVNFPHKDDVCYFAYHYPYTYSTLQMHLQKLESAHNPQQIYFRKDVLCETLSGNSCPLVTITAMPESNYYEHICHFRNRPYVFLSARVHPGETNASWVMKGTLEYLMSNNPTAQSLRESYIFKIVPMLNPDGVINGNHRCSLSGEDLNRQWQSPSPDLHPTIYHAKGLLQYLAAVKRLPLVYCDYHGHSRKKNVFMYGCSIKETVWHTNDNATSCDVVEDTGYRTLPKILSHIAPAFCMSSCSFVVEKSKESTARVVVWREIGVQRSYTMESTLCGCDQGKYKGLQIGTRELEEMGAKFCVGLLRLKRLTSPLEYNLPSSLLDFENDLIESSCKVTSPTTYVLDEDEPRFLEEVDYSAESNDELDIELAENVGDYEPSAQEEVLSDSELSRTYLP
Chain of UniProt Q9BR61 (Q9BR61 whole entry, looked up): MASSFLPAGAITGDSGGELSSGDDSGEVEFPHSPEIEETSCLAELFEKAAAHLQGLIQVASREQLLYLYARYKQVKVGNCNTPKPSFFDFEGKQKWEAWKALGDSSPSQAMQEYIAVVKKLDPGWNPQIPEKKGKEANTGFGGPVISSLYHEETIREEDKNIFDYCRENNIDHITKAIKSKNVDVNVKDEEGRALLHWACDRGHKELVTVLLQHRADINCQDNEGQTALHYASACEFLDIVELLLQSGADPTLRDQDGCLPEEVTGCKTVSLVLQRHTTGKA
Chain of UniProt P07311 (P07311 whole entry, looked up): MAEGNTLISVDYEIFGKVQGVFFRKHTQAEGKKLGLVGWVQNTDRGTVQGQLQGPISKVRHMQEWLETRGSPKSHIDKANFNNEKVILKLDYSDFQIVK

Consider ARHGEF1 (UniProt M0QZR4), for which the log2 fold change is 0.019 in experiment [1]; -0.392 (active) in the experiment with vorinostat; 0.023 in the experiment with silmitasertib; 0.004 in experiment [2]; 0.003 with entospletinib.

Take ACAA1 (UniProt P09110): the log2 fold change in experiment [1] is -0.005; in the experiment with vorinostat it was -0.332 (active); in the experiment with silmitasertib, -0.039; in experiment [2], 0.033; with entospletinib it was 0.038.

Turning to ASB6 (UniProt Q9NWX5), the log2 fold change in experiment [1] was 0.116; with vorinostat, -0.005; with silmitasertib, -0.057; in experiment [2], -0.019; in the experiment with entospletinib it was 0.074.

Consider APEX1 (UniProt P27695), for which the log2 fold change was 0.007 in experiment [1]; -0.15 with vorinostat; 0.026 with silmitasertib; -0.001 in experiment [2]; -0.002 in the experiment with entospletinib.

In the case of ALDH5A1 isoform 2 (UniProt P51649), the log2 fold change in experiment [1] was -0.02; in the experiment with vorinostat it was 0.371 (active); in the experiment with silmitasertib, -0.005; in experiment [2], -0.057; with entospletinib, 0.003.

As to AIMP1 isoform 2 (UniProt Q12904), the log2 fold change in experiment [1] is -0.01; in the experiment with vorinostat, -0.235 (active); with silmitasertib it was 0.02; in experiment [2], 0.007; in the experiment with entospletinib it was 0.02.

Regarding ANXA1 (UniProt P04083), the log2 fold change was -0.013 in experiment [1]; -0.255 (active) with vorinostat; -0.007 with silmitasertib; -0.031 in experiment [2]; 0.011 in the experiment with entospletinib.

Turning to ANP32A (UniProt P39687), the log2 fold change in experiment [1] is -0.005; in the experiment with vorinostat, 0.08; with silmitasertib, 0.063; in experiment [2] it was -0.027; in the experiment with entospletinib, 0.026.

For ANXA11 (UniProt P50995), the log2 fold change is -0.003 in experiment [1]; -0.117 with vorinostat; 0.044 with silmitasertib; -0.018 in experiment [2]; 0.031 with entospletinib.

With AMMECR1 (UniProt Q9Y4X0), the log2 fold change in experiment [1] is 0.004; with vorinostat, -0.387 (active); in the experiment with silmitasertib it was 0.003; in experiment [2], -0.016; with entospletinib, 0.

Consider ALDH6A1 (UniProt Q02252), for which the log2 fold change in experiment [1] is -0.041; with vorinostat it was -0.046; with silmitasertib it was 0.042; in experiment [2], 0.096; with entospletinib, 0.035.

For ACYP1 (UniProt P07311), the log2 fold change in experiment [1] was -0.015; in the experiment with vorinostat, 0.127; in the experiment with silmitasertib it was -0.028; in experiment [2] it was -0.002; with entospletinib, 0.008.

In the case of ARHGAP25 isoform 4 (UniProt P42331), the log2 fold change in experiment [1] is 0.027; with vorinostat it was -0.377 (active); with silmitasertib, 0.011; in experiment [2] it was -0.038; in the experiment with entospletinib it was 0.009.

As to ABCC5 (UniProt O15440), the log2 fold change is 0.025 in experiment [1]; 0.042 in the experiment with vorinostat; -0.023 with silmitasertib; -0.028 in experiment [2]; -0.036 with entospletinib.

As to AIP (UniProt O00170), the log2 fold change was -0.001 in experiment [1]; -0.061 in the experiment with vorinostat; -0.032 with silmitasertib; 0.003 in experiment [2]; -0.003 with entospletinib.

In the case of ALDH2 (UniProt P05091), the log2 fold change in experiment [1] is -0.068; in the experiment with vorinostat it was 0.627 (active); in the experiment with silmitasertib, 0.009; in experiment [2], 0.019; with entospletinib, -0.009.

On to ACBD6 (UniProt Q9BR61), for which the log2 fold change in experiment [1] is -0.009; with vorinostat it was -0.298 (active); in the experiment with silmitasertib, 0.003; in experiment [2], 0.028; with entospletinib it was -0.028.

As to AARS2 (UniProt Q5JTZ9), the log2 fold change in experiment [1] was -0.004; with vorinostat, -0.243 (active); in the experiment with silmitasertib, 0.085; in experiment [2], 0.028; in the experiment with entospletinib, 0.035.

Consider AGTPBP1 (UniProt Q9UPW5), for which the log2 fold change is 0.125 in experiment [1]; -0.033 with vorinostat; -0.012 with silmitasertib; 0.11 in experiment [2]; 0.035 in the experiment with entospletinib.

Turning to ANKRD40 (UniProt Q6AI12), the log2 fold change in experiment [1] was 0.914 (active); with vorinostat, -0.217; with silmitasertib, -0.088; in experiment [2], 0.007; with entospletinib, -0.057.

As for AK4 (UniProt P27144), the log2 fold change in experiment [1] is -0.051; in the experiment with vorinostat, 0.037; with silmitasertib it was -0.008; in experiment [2], -0.016; with entospletinib, -0.02.

On to ABHD12 isoform 2 (UniProt Q8N2K0), for which the log2 fold change in experiment [1] was -0.003; with vorinostat it was 0.392 (active); with silmitasertib, -0.026; in experiment [2], -0.023; with entospletinib, -0.023.

For the target ACTG1 (UniProt I3L4N8), the log2 fold change was -0.131 in experiment [1]; 0.358 in the experiment with vorinostat; -0.043 in the experiment with silmitasertib; 0.082 in experiment [2]; 0.098 with entospletinib.

Regarding ALKBH4 (UniProt Q9NXW9), the log2 fold change in experiment [1] is 0.061; in the experiment with vorinostat it was 0.264 (active); with silmitasertib, -0.032; in experiment [2], -0.088; with entospletinib, -0.012.

For the origin of these results see the supplement of paper PMC10849652.
